From PubChem
Rows were chosen to be rich in hits. Some 14% of all compounds tested hit in one or more screens of this group.
NS1 inh: qHTS Assay for Inhibitors of Influenza NS1 Protein Function; 270,000 compounds, 0.4% hits; Potency, µM (series often up to 46.1 µM), for inactives: top-dose activity, positive = more growth; AID 2326, 2010; calls by dose curve; note: potency is the fitted concentration of half-maximal effect; actives are rising curves; nearly all actives have a fitted effect of over 50% in size
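Compounds were scored for reversing the slow growth caused by influenza A NS1 in S. cerevisiae, measured by optical density at 600 nm. Assay medium contained 2% galactose at pH 6.0; NS1-free yeast of the same strain were the positive control.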
FBPA Giardia inh: qHTS Assay for Inhibitors of Fructose-1,6-bisphosphate Aldolase from Giardia Lamblia. A8B2U2. 290,000 compounds, 0.71% hits. purified Giardia FBPA. AID 2451, 2010. Potency, µM (top dose mostly 59.6 µM), for inactives: at the top dose activity, negative = inhibition, most hits filed as inhibitors; note: potency is the fitted concentration of half-maximal effect; % is set by controls: 0 for no effect and ±100 for the full control effect; nearly all actives have a fitted effect of over 55% in size
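Giardia FBPA (40 nM reagent) was preincubated 10 min at RT with compound (up to 57.5 uM final), then substrate plus GAPDH/TPI/NAD/arsenate coupling system with diaphorase/resazurin was added; resorufin fluorescence (525/598 nm) was read after 20 min.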
CHX counter: Cycloheximide Counterscreen for Small Molecule Inhibitors of Shiga Toxin; cell reporter, cycloheximide protein synthesis inhibition counterscreen; 300,000 compounds, 12% hits; max response, %; in the data active = max response mostly above about 13%, no sharp cut-off; inactive = mostly below about 14%; note: read at 38.3 µM for the half of the compounds with a filed dose; 0% is about no effect
LmPK inhibitor: qHTS Assay for Inhibitors of Leishmania Mexicana Pyruvate Kinase (LmPK) | Q27686 | purified LmPK, Kinase-Glo ATP luminescence, 1 h | Potency, µM (doses to about 57.5 µM), without a hit: at the top dose activity change, negative = inhibition, most hits filed as inhibitors | 290,000 compounds, 0.37% hits; note: potency is the fitted concentration of half-maximal effect; % is set by controls: 0 for no effect and ±100 for the full control effect
Target sequence (Q27686 whole entry, looked up): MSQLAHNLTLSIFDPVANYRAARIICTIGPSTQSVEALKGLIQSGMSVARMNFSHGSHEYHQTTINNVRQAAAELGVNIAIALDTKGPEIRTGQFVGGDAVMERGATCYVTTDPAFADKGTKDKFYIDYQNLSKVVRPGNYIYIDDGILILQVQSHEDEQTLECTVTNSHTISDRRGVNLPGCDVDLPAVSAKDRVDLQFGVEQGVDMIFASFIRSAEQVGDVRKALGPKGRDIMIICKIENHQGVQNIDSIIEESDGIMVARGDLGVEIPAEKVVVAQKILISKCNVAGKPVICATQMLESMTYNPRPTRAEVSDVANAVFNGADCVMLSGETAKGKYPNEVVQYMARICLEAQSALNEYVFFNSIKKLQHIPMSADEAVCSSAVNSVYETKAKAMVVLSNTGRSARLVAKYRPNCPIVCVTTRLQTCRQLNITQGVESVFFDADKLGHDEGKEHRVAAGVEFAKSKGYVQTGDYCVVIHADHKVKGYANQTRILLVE
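Purified LmPK (0.1 nM) with 0.5 mM PEP and 0.1 mM ADP in imidazole buffer pH 7.2 with MgCl2/KCl, 1 h at room temperature. ATP formed was read by luciferase luminescence and normalized to no-enzyme and uninhibited controls.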
Shiga inhibitor: A qHTS for Small Molecule Inhibitors of Shiga Toxin; 290,000 compounds, 9.2% hits; inhibition, % at 38.7 µM; Vero cells, Shiga toxin protein synthesis inhibition reporter; in the data active = inhibition mostly above about 28%, no sharp cut-off; inactive = mostly below about 43%; note: 0% is about no effect
Numbers without * were called inactive. Unless noted, calls come from the whole dose curve; as a rule, active = well fitted curve in the direction sought with a large enough effect; inconclusive = small, poorly fitted or top-dose-only effect, or another doubt; inactive = no such curve, though single readings can be large; an effect the other way counts as inactive or inconclusive.

For C=CCNc1nc(-c2ccc(Cl)cc2)cs1 the results were NS1 inh -21%, CHX counter 64*, LmPK inhibitor -16% and Shiga inhibitor 130*.
Screening COc1cccc(Cn2c(=O)oc3ccccc32)c1 returned NS1 inh 1%, FBPA Giardia inh 6%, CHX counter 41*, LmPK inhibitor 6% and Shiga inhibitor 45*.
Screening CC1(CCc2ccccc2)NC(=O)N(CC(=O)Nc2ccccc2)C1=O (stereo not drawn) returned NS1 inh inconclusive, FBPA Giardia inh 5%, CHX counter 16*, LmPK inhibitor -1% and Shiga inhibitor 36.
For COc1cc(NC(=O)c2ccccn2)cc(OC)c1OC the results were FBPA Giardia inh -7%, CHX counter 11, LmPK inhibitor -2% and Shiga inhibitor -4.
Screening Cc1ccc(NC(=O)c2sccc2C)nc1 returned NS1 inh -4%, CHX counter 49*, LmPK inhibitor -6% and Shiga inhibitor 88*.
`COc1ccccc1C(=O)C1CCCN(C(=O)c2cccc(Cn3cccn3)c2)C1` (stereo not drawn) gave NS1 inh 9%, CHX counter 1, LmPK inhibitor -1% and Shiga inhibitor -29.
CCOc1ccc(-c2nc(S(=O)(=O)c3ccccc3)c(N3CCC(C(N)=O)CC3)o2)cc1 was read as NS1 inh -3%, CHX counter -1, LmPK inhibitor -3% and Shiga inhibitor -5.
Screening CCOC(=O)CCc1c(C)c2ccc(OCc3nn[nH]n3)cc2oc1=O returned NS1 inh 1%, FBPA Giardia inh inconclusive, CHX counter -5, LmPK inhibitor 9% and Shiga inhibitor 23.
Screening CCOC(=O)Cn1nc(/C=C/c2ccc(C)cc2)ccc1=O returned NS1 inh -9%, FBPA Giardia inh -6%, CHX counter 8, LmPK inhibitor 4% and Shiga inhibitor 28.
`O=C(Cc1cccs1)N/N=C/c1ccccc1` gave NS1 inh -3%, FBPA Giardia inh 3%, CHX counter 15, LmPK inhibitor 0% and Shiga inhibitor 27.
For O=C(Cc1cccs1)Nc1ccc(-c2nc3ccccc3[nH]2)cc1 the results were NS1 inh -1%, FBPA Giardia inh 3%, CHX counter 37*, LmPK inhibitor -25% and Shiga inhibitor 131*.
O=C(OCC(=O)N1CCCCCC1)c1cccs1 was read as NS1 inh -15%, FBPA Giardia inh 2%, CHX counter 38*, LmPK inhibitor -13% and Shiga inhibitor 84*.
Screening CC(c1nccs1)N(C)C(=O)c1cn(Cc2cccc3ccccc23)nn1 (stereo not drawn) returned NS1 inh -15%, FBPA Giardia inh -7%, CHX counter 40*, LmPK inhibitor 3% and Shiga inhibitor 123*.
Screening Cc1cc(=O)cc(C)n1-c1ccc(Cl)cc1 returned NS1 inh 1%, FBPA Giardia inh 3%, CHX counter -2, LmPK inhibitor 2% and Shiga inhibitor -24.
Screening Cc1ccn2cc(C(=O)Nc3ccccc3N3CCOCC3)nc2c1 returned NS1 inh -56%, FBPA Giardia inh -20%, CHX counter 7, LmPK inhibitor -2% and Shiga inhibitor 4.
`COC(=O)CC1C(=O)NCCN1C(=O)c1sc2ccccc2c1Cl` (stereo not drawn) gave NS1 inh -8%, FBPA Giardia inh 2%, CHX counter 1, LmPK inhibitor 1% and Shiga inhibitor -15.
Screening CCCN1CCN(C(=O)c2noc3c2COc2ccc(C)cc2-3)CC1 returned NS1 inh 2%, FBPA Giardia inh -9%, CHX counter 17*, LmPK inhibitor -2% and Shiga inhibitor 54*.
Screening CCCCCC1=C2CNC(C)(C(=O)OC)C=C2C(C)C1=O (stereo not drawn) returned FBPA Giardia inh -16%.
For COc1ccc(Nc2nc(-c3cccs3)cs2)cc1 the results were NS1 inh 3%, FBPA Giardia inh -13%, CHX counter 41*, LmPK inhibitor -9% and Shiga inhibitor 42*.
`CCOC(=O)N1CCN(C(=O)c2noc3c2COc2ccccc2-3)CC1` gave NS1 inh 4%, CHX counter 20*, LmPK inhibitor -17% and Shiga inhibitor 20.
Cn1cccc1C(=O)N1CCC2(CCCN(C(=O)Nc3ccccc3)C2)CC1 was read as FBPA Giardia inh 2%.
Screening COc1ccc(NC(=O)C2CC(c3ccc(OC)c(OC)c3)=NO2)cc1OC (stereo not drawn) returned NS1 inh 0%, FBPA Giardia inh -14%, CHX counter 1, LmPK inhibitor -6% and Shiga inhibitor -15.
Screening Cc1nn(S(=O)(=O)c2ccc(Cl)cc2)c(C)c1Sc1ccc([N+](=O)[O-])cc1 returned NS1 inh 7%, FBPA Giardia inh 1%, CHX counter -2, LmPK inhibitor 0% and Shiga inhibitor -4.
`CCOC(=O)c1cnc(SCCc2ccccc2)nc1N` gave NS1 inh -14%, CHX counter 35*, LmPK inhibitor -3% and Shiga inhibitor 97*.
For Cc1occc1-c1nnc(SCC(=O)Nc2ccccc2)n1C the results were NS1 inh -3%, FBPA Giardia inh 0%, CHX counter 5, LmPK inhibitor 1% and Shiga inhibitor 25.
CCOc1ccc(N/N=C(/C#N)C(N)=O)cc1 was read as NS1 inh -167%, FBPA Giardia inh -8%, CHX counter 31*, LmPK inhibitor -6% and Shiga inhibitor 46*.
COc1ccc(CNC(=O)c2ccc(C(C)C)cc2)cc1 was read as NS1 inh -5%, FBPA Giardia inh -4%, CHX counter 46*, LmPK inhibitor 4% and Shiga inhibitor 157*.
Screening O=C(Cc1ccccc1)Nc1ccc(NC(=O)c2ccccc2)nc1 returned NS1 inh -5%, FBPA Giardia inh -7%, CHX counter 38*, LmPK inhibitor 8% and Shiga inhibitor 174*.
`C/C(=N\Nc1nc2ccccc2s1)c1cccs1` gave NS1 inh inconclusive, FBPA Giardia inh -5%, CHX counter 89*, LmPK inhibitor -6% and Shiga inhibitor 73*.
Screening Cc1nc(C(C)NC(=O)CCc2nnc(CCCc3ccccc3)o2)c(C)s1 (stereo not drawn) returned NS1 inh -2%, FBPA Giardia inh 2%, CHX counter 32*, LmPK inhibitor -12% and Shiga inhibitor 75*.
